A selection: hits, their analogues and other compounds. The true share with any hit is near 3.4%.
GPR151 activ: activates the human receptor GPR151 | Q8TDV0 | PathHunter beta-arrestin GPR151 cells, luminescence | activation, % at 11.2 µM | 650,000 tested, 1% active | AID 1508602; in the data active means activation above about 4.9%
FBW7 act: human FBW7 E3 ligase activation, primary screen; AID 1259310; normalized activity (activation), % at 26.1 µM; Q969H0; AlphaScreen FBW7–phospho-cyclin E peptide binding, activator screen; 650,000 tested, 0.13% active; in the data active means normalized activity above about 1.9%;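 further: purified mutant Fbw7 with reduced substrate affinity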
TEAD-YAP block: TEAD-YAP interaction inhibition; HEK-TIYL cells, TEAD-Gal4/YAP UAS-luciferase luminescence; inhibition, % at 9.12 µM; 640,000 tested, 1.4% active; AID 1259422; in the data active means inhibition above about 32%
MITF primary: inhibitors of human MITF | inhibition, % at 2.6 µM | AID 1259374 | O75030 | AlphaScreen MITF homodimerization, bead proximity signal | 650,000 tested, 0.91% active; in the data active means inhibition above about 50%
Target sequence (O75030 whole entry, looked up): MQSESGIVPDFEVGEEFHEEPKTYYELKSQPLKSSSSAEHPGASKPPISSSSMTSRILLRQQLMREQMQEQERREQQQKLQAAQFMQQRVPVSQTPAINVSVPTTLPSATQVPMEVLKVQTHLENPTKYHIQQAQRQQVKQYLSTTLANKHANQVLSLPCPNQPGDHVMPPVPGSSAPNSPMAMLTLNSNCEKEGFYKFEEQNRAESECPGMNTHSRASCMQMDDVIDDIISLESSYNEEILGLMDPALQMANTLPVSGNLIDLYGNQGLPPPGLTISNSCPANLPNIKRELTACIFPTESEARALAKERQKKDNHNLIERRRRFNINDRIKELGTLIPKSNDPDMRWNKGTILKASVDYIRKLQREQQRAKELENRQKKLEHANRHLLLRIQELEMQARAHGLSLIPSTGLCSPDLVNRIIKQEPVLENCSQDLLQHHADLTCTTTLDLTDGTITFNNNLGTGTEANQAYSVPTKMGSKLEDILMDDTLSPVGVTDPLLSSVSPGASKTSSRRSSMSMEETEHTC
Of the large screens only hits and unclear results are named; the others gave an inactive call.

CC(=O)Nc1cc2[nH]c(C)nc2nc1C	none
c1cncc(-c2nc3c4ccccc4nc(N4CCOCC4)n3n2)c1	none
CSc1ccc(C=Nc2cccc(C(N)=O)c2)cc1	none
CC(=O)Nc1ccc(S(=O)(=O)N2c3ccccc3C(C)=CC2(C)C)cc1	TEAD-YAP block 58
CC(=O)Nc1cccc(Nc2nc(-c3ccccc3F)nc3ccccc23)c1	TEAD-YAP block 32
CCNc1nc(NCC)n2c(SCC(=O)Nc3cc(Cl)cc(Cl)c3)nnc2n1	none
COc1ccc(-c2csc(Nc3cccc(O)c3)n2)cc1	TEAD-YAP block 41
CCc1ccc(NC(=S)N(CCCN2CCOCC2)C2CCN(C(C)=O)CC2)cc1	none
Cc1cccc(OC(C)C(=O)Nc2ccc(S(=O)(=O)N3CC(C)OC(C)C3)cc2)c1C (centres undefined)	none
O=C1C(C=NCc2cccnc2)=C(O)c2ccccc21	TEAD-YAP block 38
Cc1cc([N+](=O)[O-])ccc1-c1ccc(/C=C2/C(=O)NC(=O)N(Cc3ccco3)C2=O)o1	MITF primary 68
CCNC(=O)c1cc2c(=O)n3cccc(C)c3nc2n(Cc2ccco2)c1=N	TEAD-YAP block 58
COc1ccc(NC(=O)CSCCc2ccccn2)c([N+](=O)[O-])c1	none
COc1cccc(/C=C2\SC(=S)N(CCCCCC(=O)O)C2=O)c1	TEAD-YAP block 66
COC(=O)c1cc(N2C(=O)C3C4C=CC(C)(O4)C3C2=O)ccc1Cl (centres undefined)	none
COc1ccccc1C(=O)N/N=C/c1c(O)ccc2ccccc12	TEAD-YAP block 37
COCCN1CCN(C(=O)CC2C(=O)NCCN2Cc2cc(OC)cc(OC)c2)CC1 (centres undefined)	none
CCc1c(C)sc(NC(=O)CCCC(=O)O)c1C(N)=O	none
CS(=O)(=O)N(CC(N)=O)c1ccc(F)c(Cl)c1	none
O=C(Nc1ncc([N+](=O)[O-])s1)c1ccc(Br)cc1	TEAD-YAP block 65
Cc1cc2c(cc1S(=O)(=O)C(C)CC(=O)N(C)C1CCCCC1)OCC(=O)N2 (centres undefined)	none
CCC1=Nc2cc(C(=O)NCC(OC)OC)ccc2Sc2ccccc21	TEAD-YAP block 36
Nn1cnnc1N/N=C/c1ccc(O)c(O)c1	MITF primary 88
OCc1ccc(-c2ncn(-c3ccc(Nc4nccc(-c5cc(F)cc(N6CCOCC6)c5)n4)cc3)n2)nc1	TEAD-YAP block 83
COc1ccc(SCC(=O)Nc2c3c(nn2C)CCC3)cc1	TEAD-YAP block 38
CCC1(CC)OC(c2ccc([N+](=O)[O-])o2)Nc2ccccc21 (centres undefined)	none
CCCCCN1/C(=C\C=C\c2n(CCCC)c3cc(Cl)c(Cl)cc3[n+]2CCCCC)N(CCCC)c2cc(Cl)c(Cl)cc21	TEAD-YAP block 44
O=c1c(Cl)c(Cl)cnn1-c1ccc(Cl)c(C(F)(F)F)c1	TEAD-YAP block 86
Cc1noc(C)c1COC(=O)c1ccc(N2CCCCC2)c([N+](=O)[O-])c1	none
Fc1ccccc1Nc1nc(NCc2ccccc2)c2ccccc2n1	TEAD-YAP block 47
COc1ccccc1CNS(=O)(=O)c1ccc(F)c(C(=O)Nc2cccc(C)c2C)c1	none
CCN(CC)Cc1cc(O)c(CN(CC)CC)cc1O	MITF primary 76
CC(C)n1c(NCc2cccnc2)nc2c(NCCCN3CCCC3=O)ncnc21	none
Cn1cc(-c2ccc3cnc(Nc4ccc(-n5cnc(N6CCOCC6)n5)cc4)nc3c2OCCN2CCOCC2)cn1	TEAD-YAP block 96
Cc1ccc(N2CC(C(=O)OCc3ccc(Br)cc3)CC2=O)cc1[N+](=O)[O-] (centres undefined)	none
O=[N+]([O-])c1ccc(Oc2ccc(S(=O)(=O)Nc3ccc4c(c3)OCCO4)cc2)cc1	TEAD-YAP block 43
O=C1c2ccccc2C(=O)N1CCN1CCCC2(C1)Nc1ccccc1-n1cccc12 (centres undefined)	none
CCc1nn2cc(-c3ccccc3)nc2s1	TEAD-YAP block 74.3
CCc1ccc(Nc2nc(-c3ccccn3)cs2)cc1	TEAD-YAP block 40
Cc1oc2c(c1C(=O)NCC1CCCO1)C(=O)c1ccccc1C2=O (centres undefined)	TEAD-YAP block 77
O=C(NC1=NCCS1)c1sccc1-c1ccccc1	none
Cc1ccc(SCCC(=O)Nc2sc3c(c2C(N)=O)CCCC3)cc1	none
CC(=O)c1cc2c(cc1NS(=O)(=O)c1ccccc1)OCO2	none
CCOc1ccc(-c2n[nH]c3c2C(c2cc(OC)ccc2OC)NC3=O)cc1 (centres undefined)	TEAD-YAP block 51
Cc1ccc(N=Cc2ccccc2O)cc1F	none
CC(C)c1ccc2oc(-c3ccc(NC(=O)COc4ccc5ccccc5c4)cc3)nc2c1	TEAD-YAP block 42
CC(=O)c1ccccc1OCc1ccccc1C	FBW7 act 2.6
COc1ccc(C2=N/C(=C\c3ccc(OC)c(OC)c3OC)C(=O)O2)cc1	none
CCCN1CCN(C(=O)c2sc3nc(C)nc(N4CCCCC4C)c3c2C)CC1 (centres undefined)	none
COc1cc(/C=C2/NC(=S)NC2=O)ccc1O	TEAD-YAP block 54
O=C(COC(=O)C12CC3CC(CC(C3)C1)C2)NNC(=O)c1ccccc1	none
COc1cc(NC(=O)Nc2cccc(C(C)=O)c2)cc(OC)c1OC	none
CCOC(=O)N1CCN(S(=O)(=O)c2cc(C(=O)Nc3ccc(Oc4ccccc4)cc3)ccc2F)CC1	none
O=C(O)c1cccc(COc2ccc(I)cc2)c1	TEAD-YAP block 65.4
c1ccc2c(c1)OC[C@@H](c1nc3ccc(-c4ccncc4)cc3[nH]1)O2	none
CC(C)OCc1cc(CN2CCOCC2)c(O)c2ncccc12	MITF primary 94
CCCOc1ccc2oc(=O)c3c(c2c1)CCCN3C(=O)CN1CCN(C)CC1	none
CC(=O)N1CCc2c(sc(NC(=O)c3ccccc3C)c2C#N)C1	TEAD-YAP block 50.5
CCS(=O)(=O)N1CCN(Cc2ccc(OC)c(OC)c2OC)CC1	none
O=C(/C=C/Nc1ccc(F)cc1F)c1cccs1	TEAD-YAP block 73.4
O=C(N[C@@H]1CCc2ccccc21)c1cccc(-n2cc(NC(=O)C3CCc4ccccc43)cn2)c1 (some centres undefined)	none
Nc1nc(Nc2ccc(Cl)cc2)nc2ccccc12	TEAD-YAP block 52
O=S(=O)(NCc1csc(-c2cccs2)n1)c1ccc(-c2ccccn2)s1	FBW7 act 2.1
CCc1ccc(NC(=O)CSc2nnc(-c3ccc(NS(C)(=O)=O)cc3)o2)cc1	none
O=C(NCc1cccnc1)c1cc2n(n1)C(C(F)(F)F)CC(c1ccc(Cl)c(Cl)c1)N2 (centres undefined)	none
COc1ccc(CNS(=O)(=O)c2cc(C(=O)Nc3ccc(Oc4ccccc4)cc3)ccc2F)cc1	none
CCS(=O)(=O)N1CCN(Cc2cc(OC)ccc2OC)CC1	none
CCN(CC)C(=O)c1ccc(Oc2nnnn2-c2ccccc2)c(OC)c1	TEAD-YAP block 32
CCCCN(C)CCCN(Cc1ccco1)C(=S)Nc1cc(Cl)ccc1OC	none
COc1ccc(-c2c(Nc3cccc(SC)c3)c(=O)c2=O)cc1	TEAD-YAP block 61
N[C@H](C(=O)O)[C@H](O)c1ccc(O)c(O)c1	MITF primary 54
